From PubChem BioAssay
An excerpt weighted towards active compounds, which were near 11% of everything screened.
BAZ2B block = qHTS Assay for Inhibitors of BAZ2B; Bromodomain adjacent to zinc finger domain protein 2B (Homo sapiens), Q9UIF8; AID 504333, 2011; AlphaScreen BAZ2B-H3K14Ac peptide displacement; Potency, µM (doses to about 114 µM), for the others: at the top dose activity change, negative = inhibition, hits mostly inhibitors; 360,000 tested, 4.4% active; further: on the % scale 0 is the no-effect control and ±100 the full control effect; nearly all actives have a fitted effect of over 60% in size
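AlphaScreen displacement: compounds (up to 110uM) incubated 30 min at room temperature with a preformed 50 nM BAZ2B/50 nM biotinylated H3K14Ac peptide complex in PBS pH 7.4 with Tween-20. Donor and acceptor beads at 10 ug/mL final added, 20 min light-protected before reading.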
L3MBTL1 inh = qHTS Assay for the Inhibitors of L3MBTL1. Lethal(3)malignant brain tumor-like protein 1 (Homo sapiens), Q9Y468. AlphaScreen L3MBTL1–H3K9me1 peptide binding. Potency, µM (series often up to 57.1 µM), for inactives: top-dose activity, negative = inhibition, hits mostly inhibitors. 230,000 tested, 0.66% active. AID 485360, 2010; further: on the % scale 0 is the no-effect control and ±100 the full control effect; nearly all actives have a fitted effect of over 60% in size
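Read-out is AlphaScreen signal from streptavidin donor and nickel chelate acceptor beads (10 ug/mL final each) bridging L3MBTL1 (50 nM) and biotinylated K9-monomethylated H3(1-15) peptide (75 nM), after 30 min compound exposure at room temperature.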
G9a block = qHTS Assay for Inhibitors of Histone Lysine Methyltransferase G9a | Potency, µM (top dose mostly 102 µM), for the others: at the highest dose activity, negative = inhibition, most hits filed as inhibitors | 350,000 tested, 8.8% active | Histone-lysine N-methyltransferase EHMT2 (Homo sapiens), Q96KQ7 | G9a H3K9 monomethylation, AlphaScreen, 2 h; further: on the % scale 0 is the no-effect control and ±100 the full control effect; nearly all actives have a fitted effect of over 75% in size
Target sequence (Q96KQ7 913-1193 limits assumed): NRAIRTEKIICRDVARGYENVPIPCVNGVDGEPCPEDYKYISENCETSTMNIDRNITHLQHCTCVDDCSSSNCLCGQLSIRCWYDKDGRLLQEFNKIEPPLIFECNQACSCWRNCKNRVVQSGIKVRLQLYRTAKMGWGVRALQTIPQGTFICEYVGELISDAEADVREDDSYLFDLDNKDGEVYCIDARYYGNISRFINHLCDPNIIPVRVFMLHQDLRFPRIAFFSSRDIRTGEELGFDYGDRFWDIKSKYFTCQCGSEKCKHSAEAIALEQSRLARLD
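Step 1: enzyme (final 20 nM) with compound, 15 min RT. Step 2: substrate peptide 500 nM and SAM 20 uM, 2 h RT. Step 3: anti-H3K9me1 antibody and AlphaScreen beads, 10 min, then plate read.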
HP1b chromo inh = HTS for Inhibitors of HP1-beta Chromodomain Interactions with Methylated Histone Tails; Chromobox protein homolog 1 (Homo sapiens), P83916; AlphaScreen HP1-beta / biotin-H3K9me3 peptide binding; Potency, µM (doses to about 114 µM), without a hit: at the highest dose activity change, negative = inhibition, hits mostly inhibitors; 390,000 tested, 0.56% active; further: nearly all actives have a fitted effect of over 70% in size
Target sequence (P83916 whole entry, looked up): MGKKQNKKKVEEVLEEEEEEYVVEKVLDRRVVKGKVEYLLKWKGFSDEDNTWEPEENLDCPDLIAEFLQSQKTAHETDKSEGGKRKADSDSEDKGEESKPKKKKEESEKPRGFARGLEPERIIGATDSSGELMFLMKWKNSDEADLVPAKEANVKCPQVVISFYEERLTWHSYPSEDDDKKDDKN
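HP1-beta protein (50 nM final) preincubated 30 min at room temperature with biotinylated H3(1-18)K9me3 peptide (50 nM) in PBS pH 7.4, 0.01% Tween-20, then compound added for 30 min. AlphaScreen streptavidin donor/nickel chelate acceptor beads (10 ug/mL final), 30 min dark, luminescence read.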
JMJD2A Tudor = qHTS Assay for Inhibitors of JMJD2A-Tudor Domain | Lysine-specific demethylase 4A (Homo sapiens), O75164 | 390,000 tested, 4.4% active | Potency, µM (titrated, usually from 114 µM), for inactives: at the top dose activity change, negative = inhibition, usual class: inhibitors | AlphaScreen JMJD2A-Tudor / H3K4me3 peptide binding; further: on the % scale 0 is the no-effect control and ±100 the full control effect; nearly all actives have a fitted effect of over 50% in size
The depositor's hits bear a star; [ ] = another dose, or the depositor's remark. The call rests on the fitted dose curve; in most records, active means well fitted inhibition curve with a large enough effect; inconclusive means small, poorly fitted or top-dose-only effect; inactive means no such curve, though single readings can be large or run the other way. Potency means the concentration at half of the fitted maximal effect.

`CCOC(=O)C1CCN(C(=O)c2oc3ccc(S(=O)(=O)N4CC(C)CC(C)C4)cc3c2C)CC1` (centres undefined) gave BAZ2B block -1%, L3MBTL1 inh -7%, G9a block 14µM*, HP1b chromo inh 14% and JMJD2A Tudor -5%.
Screening CCn1c(C)c(C)c2cc(C(=O)NC3CCCCCC3)ccc21 returned BAZ2B block 35µM*, G9a block -6%, HP1b chromo inh -19%[57 µM] and JMJD2A Tudor inconclusive.
`Cc1cccc(NC(=O)c2ccc3snnc3c2)c1C` gave BAZ2B block -1%, G9a block 5%[59 µM], HP1b chromo inh 36% and JMJD2A Tudor 6%.
For C=CCn1c(C)cc(C(=O)COC(=O)c2cncc(Br)c2)c1C the results were BAZ2B block inconclusive, L3MBTL1 inh -23%, G9a block 3.2µM*, HP1b chromo inh -6% and JMJD2A Tudor inconclusive.
Screening O=C(COc1ccc(Cl)cc1)NCCc1csc(-c2ccc(C(F)(F)F)cc2)n1 returned BAZ2B block 0%, G9a block 6%[59 µM], HP1b chromo inh 29%[57 µM] and JMJD2A Tudor -3%.
Screening CCOC(=O)c1c(C)[nH]c(C)c1S(=O)(=O)N1CCC(C(=O)Nc2ccc(F)cc2F)CC1 returned BAZ2B block inconclusive, G9a block -26%[59 µM], HP1b chromo inh 18% and JMJD2A Tudor -18%.
`COc1cccc(-c2nn(C)c3sc(C(=O)NCc4ccc(C)o4)cc23)c1` gave BAZ2B block inconclusive, G9a block inconclusive, HP1b chromo inh -34% and JMJD2A Tudor 50µM*.
CCCc1cc(=O)oc2cc(C)c3c(-c4ccccc4)coc3c12 was read as BAZ2B block -38%, G9a block -32%[59 µM], HP1b chromo inh 3% and JMJD2A Tudor 17%.
Screening CCCC(=O)N1CCc2cc(-c3nc(N)sc3C)ccc21 returned BAZ2B block -7%, L3MBTL1 inh -4%, G9a block 40µM*, HP1b chromo inh -27% and JMJD2A Tudor -17%.
Screening COc1ccc(C2SCCN2C(=S)Nc2ccc(F)cc2)cc1 (centres undefined) returned BAZ2B block 5%, L3MBTL1 inh 8%, G9a block 40µM*, HP1b chromo inh -14% and JMJD2A Tudor 3%[57.1 µM].
CCC1CCc2c(sc(NC(=O)C3c4ccccc4Oc4ccccc43)c2C#N)C1 (centres undefined) was read as BAZ2B block 1%[57.1 µM], G9a block -39%[59 µM], HP1b chromo inh 11% and JMJD2A Tudor -19%.
Screening CC1CCN2c3ccccc3CC3(C(=O)OC(C)(C)OC3=O)C2C1 (centres undefined) returned HP1b chromo inh 3%[57 µM] and JMJD2A Tudor -23%[57.1 µM].
Screening O=S(=O)(Nc1cc(S(=O)(=O)N2CCCC2)ccc1O)c1ccc(Cl)s1 returned BAZ2B block -26%, L3MBTL1 inh 5%, G9a block 56µM*, HP1b chromo inh 6% and JMJD2A Tudor -10%.
Oc1ccc2ccccc2c1SSc1c(O)ccc2ccccc12 was read as G9a block 6.7µM*.
Screening O=C(O)c1ccc(C2Nc3ccccc3-c3nnc(SCc4ccc(Cl)cc4)nc3O2)cc1 (centres undefined) returned BAZ2B block 50µM*, G9a block -27%[59 µM], HP1b chromo inh 7% and JMJD2A Tudor inconclusive.
Cc1sc(NC(=O)C2CCCO2)c(C(N)=O)c1C (centres undefined) was read as BAZ2B block -4%, L3MBTL1 inh -21%, G9a block 7.9µM*, HP1b chromo inh inconclusive and JMJD2A Tudor inconclusive.
For COc1ccc(NC(=O)c2nnn(-c3ccc(C(C)C)cc3)c2C)c(OC)c1 the results were BAZ2B block -13%, G9a block -5%[59 µM], HP1b chromo inh 34% and JMJD2A Tudor -9%.
Screening CCOC(=O)N1CCc2c(sc3c2c(=O)n(Cc2ccccc2)c(=O)n3CC(=O)Nc2ccc(F)cc2)C1 returned BAZ2B block -13%, G9a block 5%[59 µM], HP1b chromo inh 43% and JMJD2A Tudor -9%.
O=C(O)c1cc([N+](=O)[O-])cc([N+](=O)[O-])c1N1CCN(c2cccc(C(F)(F)F)c2)CC1 was read as BAZ2B block -36%, G9a block 56µM*, HP1b chromo inh -16% and JMJD2A Tudor -36%.
Cc1ccc(Nc2ccc(S(=O)(=O)N3CCOCC3)cc2[N+](=O)[O-])cc1C was read as BAZ2B block 11µM*, L3MBTL1 inh inconclusive, G9a block inconclusive, HP1b chromo inh inconclusive and JMJD2A Tudor inconclusive.
`COc1ccc(/C(O)=C2/C(=O)C(=O)N(c3ncccn3)C2c2ccc(C(C)(C)C)cc2)cc1` (centres undefined) gave BAZ2B block -6% and G9a block inconclusive.
For COc1cccc(N2CC(C(=O)Nc3nnc(SCC(=O)c4ccccc4)s3)CC2=O)c1 (centres undefined) the results were BAZ2B block 6%, L3MBTL1 inh -11%, G9a block -22%, HP1b chromo inh 13% and JMJD2A Tudor -13%.
For CC1CCN(CCOCCOc2ccccc2-c2ccccc2)CC1 the results were BAZ2B block inconclusive, L3MBTL1 inh 0%, G9a block 28µM*, HP1b chromo inh inconclusive and JMJD2A Tudor 3.2µM*.
`Cc1ccccc1-n1c(N)c(C(=O)Nc2ccc(F)cc2)sc1=S` gave BAZ2B block -4%, L3MBTL1 inh 7%, G9a block 11µM*, HP1b chromo inh -11% and JMJD2A Tudor -13%.
COc1cc2c(cc1OC)-c1c(oc3cc(O)cc(O)c3c1=O)CO2 was read as G9a block -38%[2.33 µM].
`Cc1cccc(NC2=NCC(=O)N2Cc2ccccc2)c1` gave BAZ2B block -7%, L3MBTL1 inh -6%, G9a block inconclusive, HP1b chromo inh 62% and JMJD2A Tudor -20%.
`COc1ccc(CNc2oc(/C=C/c3cccc(OC)c3)nc2C#N)cc1` gave BAZ2B block -26%, G9a block -32%[59 µM], HP1b chromo inh 23% and JMJD2A Tudor -10%.
Screening S=C1NCN(Cc2cccnc2)CN1c1cccc2ccccc12 returned BAZ2B block -10%, L3MBTL1 inh -4%, G9a block -26%, HP1b chromo inh 25% and JMJD2A Tudor 3%.
`Cc1nn(CC(=O)Nc2nnc(CC(=O)N3CCCC3)s2)c(=O)c2ccccc12` gave BAZ2B block -3%, L3MBTL1 inh -1%, G9a block 45µM*, HP1b chromo inh -8% and JMJD2A Tudor 4%[11.4 µM].
O=C(C(c1ccccc1)C(O)(c1ccccc1)c1ccccc1)N1CCOCC1 (centres undefined) was read as HP1b chromo inh 11%[57 µM] and JMJD2A Tudor -9%.
